Source: PubChem BioAssay
IL-1B inflam inh – inflammasome signaling inhibition, IL-1 beta readout | 4.7% of 360,000 active | THP-1 LPS/ATP IL-1B secretion, AlphaLISA, 16 h; active compounds read low | activity change, % at 57.5 µM | AID 743279; in the data active = activity change below about -50%; inconclusive = mostly about -30% to -49%; note: % is set by controls: 0 for no effect and ±100 for the full control effect
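Secreted IL-1B measured by AlphaLISA bead assay after 16 h compound exposure of THP-1 cells; compounds (final up to 57.5 uM) added 1 h before LPS (250 ng/mL) and ATP (1.25 mM) stimulation; lower signal means less secretion.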
KB-V1 cytotox – kills drug-selected multidrug resistant KB-V1 cells; KB-V1 MDR cells viability, CellTiter-Glo, 72 h; Potency, µM (highest dose often 46.1 µM), usual class: cytotoxic; 3.4% of 400,000 active; AID 1347076; note: potency is the fitted concentration of half-maximal effect; % is set by controls: 0 for no effect and ±100 for the full control effect; nearly all actives have a fitted effect of over 60% in size
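Compound-treated KB-V1 multidrug-resistant cells, 72 h, 37 degrees C; viability by CellTiter-Glo. Fitted qHTS curves give the values.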
MCF10A rereplic – induces DNA re-replication in MCF 10a normal breast cells; MCF 10A DNA re-replication, Hoechst nuclear intensity, 48 h; Potency, µM (top dose mostly 46.1 µM), without a hit: top-dose activity, positive = re-replication, most hits filed as activators; 2.9% of 350,000 active; AID 624296; note: potency is the fitted concentration of half-maximal effect; % of control where 0% means no effect; nearly all actives have a fitted effect of over 50% in size
KB-3-1 tox – kills parental KB-3-1 adenocarcinoma cells; KB-3-1 viability, CellTiter-Glo ATP luminescence, 72 h; Potency, µM (doses to about 46.1 µM), usual class: cytotoxic; 1.4% of 400,000 active; AID 1347075; note: potency is the fitted concentration of half-maximal effect; % is set by controls: 0 for no effect and ±100 for the full control effect; nearly all actives have a fitted effect of over 60% in size
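Luminescent ATP read-out (CellTiter-Glo) measures survival of drug-naive KB-3-1 cells after 72 h compound exposure at 37 °C. Titration series was screened from lowest to highest concentration, with DMSO vehicle plates as background controls.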
SW480 rereplic – DNA re-replication induction in SW480 cells; SW480 DNA re-replication, Hoechst DNA content imaging, 48 h; Potency, µM (top dose mostly 46.1 µM), without a hit: top-dose re-replication activation, usual class: activators; 1.8% of 340,000 active; AID 624297; note: potency is the fitted concentration of half-maximal effect; % of control where 0% means no effect; nearly all actives have a fitted effect of over 55% in size
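Quantitative HTS format with DMSO vehicle controls; 48 hr drug incubation at 37 C, then 40 min Hoechst staining and scanning imager measurement at 405 nm excitation.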
* hit, by the source's call; i = inactive; ? = inconclusive; · = no result given; [ ] = dose if it differs, or a comment. Most compounds without a hit are left out; they make up all but 9.9% or so of the library. Unless noted, calls come from the whole dose curve; as a rule, active = well fitted curve in the direction sought with a large enough effect; inconclusive = small, poorly fitted or top-dose-only effect, or another doubt; inactive = no such curve, though single readings can be large; an effect the other way counts as inactive or inconclusive.

SMILES	IL-1B inflam inh	KB-V1 cytotox	MCF10A rereplic	KB-3-1 tox	SW480 rereplic
NC(=O)c1nsc(C(=O)N(Cc2cccnc2)C(C(=O)NCc2ccc(F)cc2)c2ccc(O)cc2)c1N (stereo not given)	-14	i	3%	i	-8%
COc1ccc(NC(=O)c2c(NCc3ccc(OC)c(OC)c3OC)sc3c2CCC3)c(OC)c1	·	i	·	i	·
CC(C)CC(NC(=O)c1cccs1)c1nnc(SCc2ccc(Cl)c(Cl)c2)n1C (stereo not given)	?	?	18µM*	?	12%
c1ccc2c(c1)Nc1cc3ccccc3cc1S2	4	i	?	i	3%
O=c1oc2ccccc2c(O)c1/C=C1\C=Nc2ccccc21	-108*	?	?	?	?
CCc1ccc(C)[n+](CC(=O)c2cccs2)c1	-58*	i	?	?	-4%
Oc1ccccc1/C=N/Nc1cc(N2CCCC2)nc(N2CCCC2)n1	-103*	i	18µM*	?	?
Cn1c(=O)c2c(ncn2CC(COCc2ccccc2)OCc2ccccc2)n(C)c1=O (stereo not given)	0	i	11%	i	-5%
Cn1c(-c2c(N)n(CCc3ccccc3)c3nc4ccccc4nc23)nc2ccccc21	-8	15µM*	?	?	8.2µM*
COC(=O)CN(C#N)c1nc(NCc2ccccc2)nc(OC)n1	-67*	i	10%	i	-3%
CCOc1ccc(S(=O)(=O)Nc2ccc(Cl)cn2)c(C)c1C	34	23µM*	-1%	?	-7%
NC(=O)COC(=O)c1ccccc1Oc1ccccc1	24	i	3%	i	-1%
COc1cccc(/C=C/c2nc(C#N)c(NCC(C)C)o2)c1	?	?	3.3µM*	?	21µM*
Cc1cc(C)c(S(=O)(=O)Nc2cccc(/C=C/C(=O)O)c2)c(C)c1	29	i	11%	i	-3%
Cc1cc(CNC(=O)CC2C(=O)NCCN2Cc2ccccc2C(F)(F)F)on1 (stereo not given)	14	i	1%	i	-2%
N#C/C(=C\C=C\c1ccccc1)C(=O)NCc1ccco1	-81*	i	?	i	?
COc1ccc(CC(=O)Nc2cccnc2)cc1	8	i	3%	i	0%
Cc1ccc(S(=O)(=O)N2CCC(C(=O)Nc3nnc(C)s3)CC2)cc1	-4	i	-6%	i	-8%
COc1cccc(NC(=O)C(=O)NCC(c2cccnc2)N2CCN(c3ccccc3)CC2)c1 (stereo not given)	·	i	·	i	·
N#CCc1nn(Cc2ccc(F)cc2)c(=O)c2ccccc12	6	i	2%	i	-1%
CCOC(=O)c1cnc2ccc(Cl)cc2c1NCCN(C)C	0	i	5%	i	1%
O=C(Nc1ccc(Nc2ccccc2)cc1)c1c(F)c(F)c(F)c(F)c1F	-68*	?	13%	i	23%
CCCCCCN1C=CC(=C2C(=O)c3ccccc3C2=O)C=C1	-12	i	1%	?	-10%
O=[N+]([O-])c1ccc(CN2CCCCCC2)s1	0	?	13%	23µM*	?
Cc1c(C(=O)NCCSc2ccc(Cl)cc2)cccc1[N+](=O)[O-]	-20	i	11%	i	-3%
SMILES	IL-1B inflam inh	KB-V1 cytotox	MCF10A rereplic	KB-3-1 tox	SW480 rereplic
O=C(NCc1nc2ccccc2[nH]1)C1=C[C@H](c2ccc(C(F)(F)F)cc2)C[C@H](OCCCCO)O1	-20	i	25%	i	2%
CCOC(=O)c1c(C)n(C)c2ccc(OC)c(NC(=O)CN3CCC(C(=O)OCC)CC3)c12	4	?	-3%	i	-20%
CCC(C)(C)NC(=O)CN(CC1CCCO1)C(=O)CNS(=O)(=O)c1ccccc1 (stereo not given)	-2	i	-2%	i	-30%
CCOc1cc(N2CCOCC2)c(OCC)cc1NC(=O)COC(=O)CCOc1ccc(C)cc1	-2	i	-6%	i	0%
O=C(/C=C/c1ccc([N+](=O)[O-])s1)N1CCCCC1	-90*	?	?	15µM*	5.8µM*
Cn1nnnc1Sc1ncnc2scc(-c3cccc(S(C)(=O)=O)c3)c12	·	?	4.6µM*	21µM*	10%
CCC(C)c1ccccc1NC(=O)CN(C)CCOc1ccc(Cl)cc1 (stereo not given)	-77*	i	?	i	?
COc1cc(C2c3cc4c(cc3OC(C)(N3CCCC3)C2C)OCO4)cc(OC)c1OC (stereo not given)	20	2.6µM*	0.65µM*	1.5µM*	5.2µM*
O=C(CCCn1c(=O)[nH]c2ccc(Br)cc2c1=O)NCc1ccc(Cl)cc1	-13	i	?	i	16%
O=C1/C(=C/c2ccc(N3CCOCC3)o2)SC(=Nc2ccccc2)N1CCc1c[nH]c2ccccc12	-99*	?	?	?	?
CCc1ccc(C(=O)NC(=S)Nc2ccc(N3CCOCC3)cc2)cc1	-3	18µM*	10%	i	4%
O=C(c1ccccc1)c1ccc(OCC(O)CN2CCN(S(=O)(=O)N3CCCCC3)CC2)cc1 (stereo not given)	-13	2.1µM*	22%	23µM*	9%
COc1ccc(CCNC(=O)[C@H](C)N2C(=O)N3CCc4c([nH]c5ccccc45)[C@@]3(C)C2=O)cc1	?	?	1%	?	-3%
CN(C)S(=O)(=O)c1ccc(N2C(=O)CC2(/C=C/c2ccccc2)C(=O)NC2CCCC2)cc1 (stereo not given)	-7	5.2µM*	-69%	i	-1%
O=C(NCc1ccncc1)C1Cc2c(-c3ccccc3Oc3ccccc3)ccnc2O1 (stereo not given)	-59*	i	·	i	·
CC(=Cc1ccccc1)C=C1SC(=S)N(CCCC(=O)Nc2ccc(C(=O)O)c(O)c2)C1=O	0	i	·	i	·
COc1ccc(C(=O)N/C(=C\c2ccco2)C(=O)OCc2ccco2)cc1	6	i	1%	i	1%
Cc1ccc(S(=O)(=O)N2C[C@H]3n4c(=O)ccc(=O)n4C[C@H](OC(=O)NCc4ccco4)[C@@]3(O)C2)cc1	-54*	?	·	i	·
O=C(N/N=C/c1ccc([N+](=O)[O-])cc1)c1cccc2cc[nH]c12	-12	i	4%	i	-190%
O=c1[nH]c(CSc2nc3ccccc3[nH]2)nc2c1cnn2-c1ccccc1	-67*	10µM*	?	i	6%
O=C(NC(=S)Nc1ccc(N2CCOCC2)cc1)c1ccccc1	?	i	9%	i	-14%
CCOC(=O)Nc1ccc2c(c1)N(C(=O)CCN1CCOCC1)c1ccccc1S2=O (stereo not given)	-63*	?	10µM*	?	5.8µM*
Cc1ccc(-c2csc(NCCn3c(-c4ccncc4)nc4ccccc43)n2)cc1	6	21µM*	2%	?	0%
O=C(O)c1cc(O)ccc1-c1ccc(O)cc1	31	i	-5%	i	-5%
Cc1ccc(S(=O)(=O)NNC(=O)C(O)(c2ccccc2C)c2ccccc2C)cc1	4	?	1%	i	0%
N#CCc1ccc(NC(=O)/C=C/c2ccc([N+](=O)[O-])o2)cc1	-98*	?	16µM*	5.2µM*	?
CCCCn1c(N)c(N(CC)C(=O)c2c(C)noc2C)c(=O)[nH]c1=O	1	i	1%	i	0%
